Reference: PubChem BioAssay (NCATS)
Results filed as inconclusive are left out. A call without a number means that no potency is given here. The source made the active and inactive calls. Calls follow the shape of the dose curve; as a rule, active = well fitted curve in the direction sought with a large enough effect; inconclusive = small, poorly fitted or top-dose-only effect, or another doubt; inactive = no such curve, though single readings can be large; an effect the other way counts as inactive or inconclusive.

Test system: not listed separately
Test: Confirmatory screen NINDS Rhodamine qHTS for Zika virus inhibitors (AID 1347161); also: nearly all actives have a fitted effect of over 60% in size; also: potency is read from the fitted curve at half-maximal effect
Conditions: purified enzyme assay, Rhodamine110 substrate fluorescence, 15 min; series mostly up to 38.1 µM
Procedure, shortened: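 Rhodamine110-peptide cleavage (1.5 µM substrate) by 25 nM linked NS2B-NS3 enzyme at pH 8.0 (Tris, Tween 20), after 15 min RT preincubation with compounds; 15-min fluorescence change normalized to controls and Hill-fitted.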

Compound	Potency
COc1c(C(C)C)cc2c(c1O)[C@@]1(C(=O)O)CCCC(C)(C)C1CC2 (stereo not given in full)	9.67 µM (active)
CCCCCOc1cc2c(cc1-c1cc(/C=C/C(=O)O)ccc1O)C(C)(C)CCC2(C)C	2.21 µM (active)
CCN1CC2(COC)C3[C@@H](OC)C4C1C3(C1C[C@]3(O)[C@H](OC(=O)c5ccccc5)C1[C@]4(OC(C)=O)[C@@H](O)[C@@H]3OC)[C@H](OC)C[C@H]2O (stereo not given in full)	inactive
COC(=O)C1(C)CCC(O)C2(C)c3cc(O)c(C(C)C)cc3C(O)C(OC(C)=O)C12 (stereo not given)	27.1 µM (active)

Biological target: Lysine-specific demethylase 5B (Homo sapiens) (UniProt Q9UGL1)
Sequence (Q9UGL1 whole entry, looked up): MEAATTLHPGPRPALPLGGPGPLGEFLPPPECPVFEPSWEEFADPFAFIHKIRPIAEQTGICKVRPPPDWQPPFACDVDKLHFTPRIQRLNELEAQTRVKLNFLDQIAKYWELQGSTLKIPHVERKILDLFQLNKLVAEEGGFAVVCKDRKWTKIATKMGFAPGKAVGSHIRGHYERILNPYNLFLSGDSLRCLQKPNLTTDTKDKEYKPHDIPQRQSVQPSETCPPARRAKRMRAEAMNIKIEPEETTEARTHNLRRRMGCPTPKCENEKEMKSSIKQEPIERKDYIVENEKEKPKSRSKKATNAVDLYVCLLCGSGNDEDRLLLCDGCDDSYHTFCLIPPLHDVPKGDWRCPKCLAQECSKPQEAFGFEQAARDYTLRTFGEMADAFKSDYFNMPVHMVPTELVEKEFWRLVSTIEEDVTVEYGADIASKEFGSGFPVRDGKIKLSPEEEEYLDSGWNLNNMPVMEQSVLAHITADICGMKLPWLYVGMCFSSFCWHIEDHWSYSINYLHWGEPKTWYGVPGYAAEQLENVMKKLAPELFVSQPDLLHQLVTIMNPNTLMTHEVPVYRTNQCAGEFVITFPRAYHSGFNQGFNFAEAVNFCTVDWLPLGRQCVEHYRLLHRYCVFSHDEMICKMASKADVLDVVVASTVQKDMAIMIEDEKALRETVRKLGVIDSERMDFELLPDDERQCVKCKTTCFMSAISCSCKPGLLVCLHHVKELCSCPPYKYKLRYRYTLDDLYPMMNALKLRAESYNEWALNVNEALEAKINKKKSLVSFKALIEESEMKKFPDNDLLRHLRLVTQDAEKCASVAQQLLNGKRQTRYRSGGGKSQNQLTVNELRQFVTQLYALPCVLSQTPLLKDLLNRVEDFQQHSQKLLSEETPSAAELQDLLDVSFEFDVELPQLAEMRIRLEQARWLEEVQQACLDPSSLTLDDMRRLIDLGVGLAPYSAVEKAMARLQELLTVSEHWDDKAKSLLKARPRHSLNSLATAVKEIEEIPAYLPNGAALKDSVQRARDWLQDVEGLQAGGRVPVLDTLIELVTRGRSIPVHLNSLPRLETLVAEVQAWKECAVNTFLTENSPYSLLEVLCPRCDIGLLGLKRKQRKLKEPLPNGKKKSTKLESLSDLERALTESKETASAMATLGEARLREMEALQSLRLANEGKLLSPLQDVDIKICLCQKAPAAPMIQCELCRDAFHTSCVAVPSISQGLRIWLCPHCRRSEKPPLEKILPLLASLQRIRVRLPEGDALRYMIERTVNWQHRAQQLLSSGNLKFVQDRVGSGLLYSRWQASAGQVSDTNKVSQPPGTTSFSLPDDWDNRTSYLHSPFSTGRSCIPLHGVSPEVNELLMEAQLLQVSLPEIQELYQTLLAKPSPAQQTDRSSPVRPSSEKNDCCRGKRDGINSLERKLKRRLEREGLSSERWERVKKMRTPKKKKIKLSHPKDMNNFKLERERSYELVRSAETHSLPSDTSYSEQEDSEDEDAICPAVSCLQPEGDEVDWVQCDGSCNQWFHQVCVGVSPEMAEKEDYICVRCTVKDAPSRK
Test: Optimization screen for KDM5B Histone Demethylases FDH coupled qHTS against the LOPAC library (AID 1347166)
Conditions: KDM5B demethylation, FDH-coupled NADH fluorescence (FDH is formaldehyde dehydrogenase); series mostly up to 57.5 µM
Procedure, shortened: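 KDM5BDeltaAP (200nM final) preincubated 10 min with compound, then 12.5uM H3K4Me3, 25uM a-ketoglutarate, ascorbate, Fe(II), NAD+ and FDH added; 50mM HEPES pH 7.5, 0.01% Tween-20. NADH fluorescence (340/450 nm) change over 30 min, room temperature.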

Compound	Potency
CC(N)Cc1c[nH]c2ccc(O)cc12 (stereo not given)	inactive
NC(C(=O)O)c1cc(=O)[nH]o1 (stereo not given)	inactive
CCCN(CCC)C1CCc2cccc(O)c2C1 (stereo not given)	inactive
N[C@@H](Cn1oc(=O)[nH]c1=O)C(=O)O	inactive
O=[N+]([O-])c1ccc2nc(N3CCNCC3)ccc2c1	inactive
CCCN(CCC)[C@@H]1CCc2cccc(O)c2C1	inactive
C[N+]1(C)CCN(c2ccccc2)CC1	inactive
CCNC(=O)[C@H]1O[C@@H](n2cnc3c(N)ncnc32)[C@H](O)[C@@H]1O	inactive
COC(=O)N1CCN(C(=O)Cc2ccc(Cl)c(Cl)c2)C(CN2CCCC2)C1 (stereo not given)	inactive
c1ccc2c(c1)[I+]c1ccccc1-2	inactive
Oc1ccc2c3c1O[C@H]1c4[nH]c5ccccc5c4C[C@@]4(O)C(C2)N(CC2CC2)CCC314 (stereo not given in full)	inactive
